Hits are enriched below; roughly 3.1% of the tested compounds scored in any of these assays.
GSIS activator: primary screen for activators of insulin secretion dependent on glucose, INS-1E cells, GLuc reporter luminescence; AID 743287; INS-1E GLuc reporter insulin secretion, 2-3 h; activation, % at 16.6 µM; 0.61% of 370,000 active;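 active = lowest replicate activation of at least 40%, so every replicate reaches that level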;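 note: 0% = median of neutral control wells and 100% = median of IBMX positive control wells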
RAD54 branch: blocks human RAD54 Holliday junction branch migration; 0.14% of 360,000 active; Q92698; FAM/BHQ fluorescence; inhibition, % at 10.4 µM;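 active = mean normalized replicate activity at least 40 and at least half of replicates scoring 40 or more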;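 note: 0% = median of neutral control wells and 100% = median of positive control wells; inhibitors cause a drop in the FAM fluorescence signal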
Target sequence (Q92698 whole entry, looked up): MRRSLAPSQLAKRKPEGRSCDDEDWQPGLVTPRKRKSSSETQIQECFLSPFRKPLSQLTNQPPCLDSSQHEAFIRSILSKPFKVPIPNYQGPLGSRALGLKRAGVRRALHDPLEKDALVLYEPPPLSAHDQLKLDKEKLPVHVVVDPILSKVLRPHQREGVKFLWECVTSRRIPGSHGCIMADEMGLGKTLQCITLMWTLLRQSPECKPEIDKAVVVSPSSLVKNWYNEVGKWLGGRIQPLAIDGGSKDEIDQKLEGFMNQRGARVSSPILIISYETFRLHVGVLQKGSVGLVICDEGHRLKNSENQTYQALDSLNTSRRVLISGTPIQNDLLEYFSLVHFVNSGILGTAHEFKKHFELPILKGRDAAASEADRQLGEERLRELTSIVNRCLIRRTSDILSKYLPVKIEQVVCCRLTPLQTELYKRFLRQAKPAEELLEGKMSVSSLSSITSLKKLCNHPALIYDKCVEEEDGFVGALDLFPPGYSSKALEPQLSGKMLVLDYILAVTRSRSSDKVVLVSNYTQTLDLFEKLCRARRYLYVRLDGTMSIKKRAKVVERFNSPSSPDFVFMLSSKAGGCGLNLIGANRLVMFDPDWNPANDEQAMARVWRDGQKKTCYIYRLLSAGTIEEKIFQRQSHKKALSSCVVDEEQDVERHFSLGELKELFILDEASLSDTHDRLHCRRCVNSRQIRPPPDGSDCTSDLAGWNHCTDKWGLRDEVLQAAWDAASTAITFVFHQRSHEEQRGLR
MLL AF4-AF9 inh: blocks AF4 peptide binding to human AF9 | AlphaScreen, biotin-AF4 peptide binding to FLAG-AF9 | inhibition, % at 10 µM | 0.47% of 350,000 active | AID 651704;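 active = every replicate reaching a set inhibition limit, whatever the replicate mean, cut at about 25% in these data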;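 note: 0% = plate neutral control median and 100% = total signal loss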
RAD52 anneal inh: blocks human RAD52 DNA annealing. recombinant RAD52 DNA annealing, FRET fluorescence. inhibition, % at 18.7 µM. 0.46% of 360,000 active. AID 651710;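 active = every replicate showing at least 50% inhibition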
dFosB activator: mouse delta FosB homodimer activation | purified delta FosB, TAMRA-CDK5 oligo fluorescence polarization; percent of positive-control signal above neutral wells | P13346 | activation, % at 25 µM | AID 493131 | 0.99% of 340,000 active;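 active = mean activation above about 17%, with every replicate also reaching it, limit read from the data, passing the limit was not always enough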
DENV2 CPE rescue: inhibitors of DENV2 cytopathic effect | DENV2-infected cells, cytopathic effect rescue, plate reader | CPE inhibition, % at 9.99 µM | 1.7% of 350,000 active; in the data active = CPE inhibition above about 20%, passing the limit was not always enough; tested in BHK-21 cells;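 note: 0% = median of neutral control wells and 100% = median of positive control wells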
* hit, by the source's call; ? = inconclusive; . = not tested or not shown.

SMILES | GSIS activator | RAD54 branch | MLL AF4-AF9 inh | RAD52 anneal inh | dFosB activator | DENV2 CPE rescue
CCS(=O)(=O)Nc1ccc2c(c1)C(=O)N(C)[C@@H]1CC[C@H](CC(=O)NCc3ccccc3F)O[C@@H]1CO2 | -4.6 | 6.6 | -19.6 | 13.3 | . | 13.4
CNC(=O)C[C@@H]1CC[C@H]2[C@@H](COc3ccc(NC(=O)c4cscn4)cc3C(=O)N2C)O1 | 10.3 | 0.6 | . | . | . | -5.4
O=C(COc1ccc(Cl)cc1Cl)Nc1cccc(-c2ccc(N3CCOCC3)nn2)c1 | 1.2 | 7.4 | -10.6 | -13.7 | 12.2 | -7.1
C[C@H]1CN([C@@H](C)CO)C(=O)Cc2cc(NS(=O)(=O)c3ccc(Cl)cc3)ccc2O[C@H]1CN(C)C(=O)NC1CCCCC1 | -9.8 | -2.0 | -2.0 | 12.5 | . | 32.5*
C[C@@H]1CN([C@@H](C)CO)C(=O)c2cccc(NC(=O)Nc3ccc4c(c3)OCO4)c2O[C@@H]1CN(C)C | 33.1 | 6.3 | 0.7 | -4.6 | . | 23.5*
OCC(CCc1c[nH]c2ccccc12)c1c[nH]c2ccccc12 (stereo unspecified) | -6.7 | . | 40.5* | -2.9 | . | -3.5
Cc1ccc(S(=O)(=O)Nc2ccc3c(c2)C(=O)N([C@@H](C)CO)C[C@@H](C)[C@H](CN(C)C(=O)c2ccccc2)OCCCC[C@@H](C)O3)cc1 | -15.6 | 1.9 | -1.1 | 17.3 | . | -4.4
O=C(C[C@H]1C[C@H]2c3cc(NC(=O)C4CCC4)ccc3O[C@H]2[C@H](CO)O1)NCc1ccc2c(c1)OCO2 | 14.8 | 14.2 | -0.6 | 1.6 | . | 0.9
OC(COC(c1ccc(Cl)cc1)c1ccc(Cl)cc1)CN1CCN(c2ccccn2)CC1 (stereo unspecified) | -10.8 | 0.0 | 5.6 | -12.7 | -3.4 | 45.1*
CCOc1ccc(CCNC(=O)COC(=O)c2cccc(N(C)C)c2)cc1OCC | 52.1* | . | 0.8 | -13.6 | -10.7 | -2.1
C[C@H](CO)N1C[C@H](C)[C@@H](CN(C)S(=O)(=O)c2ccc(Cl)cc2)Oc2ccc(NC(=O)c3ccncc3)cc2CC1=O | -4.3 | -8.6 | 3.0 | -62.9 | . | -5.2
Oc1cccc(Nc2ccccc2)c1 | -20.0 | 5.9 | . | -21.4 | 1.9 | 28.5*
CCN1CCN(Cc2ccc(NC(=O)c3ccc(C)c(NC(=O)c4nccn4C)c3)cc2C(F)(F)F)CC1 | 0.0 | 2.9 | 4.2 | 5.7 | -22.1 | -23.1
CC(=O)N(C)C[C@@H]1Oc2cc(C#Cc3cccc(F)c3)ccc2S(=O)(=O)N([C@H](C)CO)C[C@H]1C | -7.5 | -1.1 | 0.3 | 9.7 | . | -3.0
C[C@@H]1CN([C@@H](C)CO)C(=O)c2cc(N(C)C)ccc2O[C@@H]1CN(C)Cc1ccc(Cl)c(Cl)c1 | -25.8 | -6.4 | 32.9* | 0.2 | . | 1.6
CCNC(=O)[C@@H]1[C@@H](CO)[C@@H]2Cn3c(ccc(-c4cncnc4)c3=O)[C@@H]2N1Cc1ccc2c(c1)OCO2 | 8.0 | -7.7 | -0.9 | -3.7 | . | ?
C[C@H]1CN([C@@H](C)CO)C(=O)c2cc(NC(=O)CCCCCC(=O)Nc3ccccc3N)ccc2O[C@@H]1CN(C)Cc1ccc2c(c1)OCO2 | 20.1 | . | -0.9 | -3.6 | . | -4.9
COc1ccccc1N1CCN(C2CCCN(Cc3c(F)cccc3F)C2)CC1 (stereo unspecified) | -6.5 | -13.4 | 2.3 | -0.7 | 2.7 | -6.6
CCS(=O)(=O)N1CC2(C1)[C@@H](c1ccccc1)[C@@H](CO)N2Cc1ccc(F)cc1 | -7.1 | . | -0.8 | -17.2 | . | 0.8
COc1ccc2[nH]c3c(=O)n(CCCC(=O)NC4CCCCC4C)c(=S)[nH]c3c2c1 (stereo unspecified) | -4.9 | -4.1 | -1.7 | 1.0 | 51.8* | -1.2
O=C(c1cccs1)N1N=C(c2ccccc2)CC1c1ccccc1O (stereo unspecified) | -7.4 | . | -0.7 | -33.3 | 30.8* | -2.1
O=C(C[C@@H]1C=C[C@@H](NC(=O)c2ccccn2)[C@H](CO)O1)NCc1cccc(F)c1 | 1.9 | -5.2 | -1.9 | 0.7 | . | 35.9*
Cc1ccc(/C=N/NC(=O)c2nnn(-c3nonc3N)c2CNc2ccccc2)cc1 | 4.8 | -5.5 | -0.3 | -7.3 | 8.9 | -6.5
COc1ccc(NC(=O)Nc2ccc3c(c2)C(=O)N([C@H](C)CO)C[C@@H](C)[C@H](CN(C)C(=O)CCCN(C)C)OCCCC[C@@H](C)O3)cc1 | 15.8 | 8.8 | 12.4 | 37.5 | . | -3.9
COc1ccc(C2=Nn3c(nnc3-c3ccccc3C(F)(F)F)SC2)cc1OC1CCOC1 (stereo unspecified) | 74.9* | 1.2 | -7.9 | -3.0 | 4.0 | -18.9
SMILES | GSIS activator | RAD54 branch | MLL AF4-AF9 inh | RAD52 anneal inh | dFosB activator | DENV2 CPE rescue
C[C@H](CO)N1C[C@H](C)[C@H](CN(C)Cc2ccc(-c3ccccc3)cc2)Oc2ccc(NC(=O)CCCCCC(=O)Nc3ccccc3N)cc2C1=O | -36.9 | . | -1.7 | 34.0 | . | 32.2*
Cc1noc(C)c1NC(=O)N[C@@H]1C=C[C@H](CC(=O)NCCCN(C)C)O[C@H]1CO | -11.3 | 3.7 | 0.0 | 7.6 | . | -2.3
O=C(C[C@@H]1CC[C@@H](NS(=O)(=O)c2ccc(F)cc2)[C@@H](CO)O1)N1CCc2ccccc2C1 | -2.1 | 0.9 | 1.3 | -3.0 | . | 7.5
COc1ccc(Cc2nc(-c3ccc(-n4cccc4)cc3)no2)cc1 | 4.8 | -7.0 | -0.6 | -20.9 | -5.3 | -5.6
Cc1cccc(C)c1NC(=O)Cn1nnc(C(=O)Nc2ccc(F)cc2F)c1N | -4.5 | -1.7 | 0.0 | -3.0 | 45.9* | 14.9
Cc1ccc(S(=O)(=O)N(C)C)cc1NC(=O)[C@H](Cc1ccccc1)N1C(=O)c2ccccc2C1=O | 2.1 | . | 3.3 | -39.6 | -2.8 | 41.7*
C#CCOCCOCCOCCNc1nc(N2CCN(C(=O)C(Cc3cc4ccccc4[nH]3)n3cc(C(N)C(C)CC)nn3)CC2)nc(N2CCN(C(=O)C(Cc3cc4ccccc4[nH]3)n3cc(C(N)C(C)CC)nn3)CC2)n1 (stereo unspecified) | . | 9.1 | . | . | ? | .
CCOc1ccc(/C=C2\SC(=O)N(CCNC(=O)CN3C(=O)NC4(CCCC4)C3=O)C2=O)cc1OC | -4.2 | 2.2 | 3.2 | -22.7 | -10.0 | 55.6*
Cn1c(=O)n(Cc2ccccc2Br)c2ccccc21 | 50.3* | -6.7 | -1.5 | 0.8 | -5.0 | .
C[C@@H]1CN([C@@H](C)CO)C(=O)c2cc(NS(C)(=O)=O)ccc2O[C@H]1CN(C)Cc1ccc(C(F)(F)F)cc1 | -5.0 | 0.7 | -5.8 | 3.5 | . | 5.9
C/C=C/c1ccc([C@H]2[C@H](CO)N(C(=O)c3cnccn3)C23CN(C(=O)C2CC2)C3)cc1 | -0.1 | . | 3.0 | -11.3 | . | 33.4*
Cc1noc(C)c1NC(=O)N(C)C[C@H]1Oc2c(NC(=O)Nc3ccc4c(c3)OCO4)cccc2C(=O)N([C@@H](C)CO)C[C@@H]1C | -2.1 | -7.1 | -4.0 | -1.2 | . | -1.2
Cn1c(=O)c2cc(NC(=S)NCc3ccccc3F)ccc2n1Cc1ccccc1 | -12.8 | 0.8 | -2.3 | -4.4 | . | -12.0
C[C@H]1CN([C@@H](C)CO)C(=O)CCCn2nncc2CO[C@@H]1CN(C)Cc1cccnc1 | 0.7 | 7.9 | -10.5 | -7.7 | . | -2.3

Source: PubChem BioAssay
